For 33 compounds, Potency and outcome results are on record in PubChem BioAssay (NCATS).

The target in test [1] is Protein phosphatase 1D (Homo sapiens) (UniProt O15297). The experiment in a line: RapidFire Mass Spectrometry qHTS Assay for Modulators of WT P53-Induced Phosphatase 1 (WIP1) (AID 1347424).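 Note: amount of dephosphorylated VEPPL-S-QETFS peptide product formed by WIP1.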 Note: potency is the fitted concentration of half-maximal effect. The method in brief: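 10 nM WIP1 preincubated with compounds 1 hr at room temperature in pH 7.5 Tris buffer with 30 mM MgCl2, 1 mM TCEP; 2 uM VEPPL-pS-QETFS phosphopeptide for 5 min, formic acid quench; dephosphorylated product quantified by RapidFire MS against labelled standard.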

Test [2] has the same target. The experiment in a line: Rhodamine-PBP qHTS Assay for Modulators of WT P53-Induced Phosphatase 1 (WIP1) (AID 1347425). The method in brief: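 5 nM WIP1 + 10 uM Rh-PBP, 50 mM Tris pH 7.5, 30 mM MgCl2, 1 mM TCEP, 0.1 mM EGTA, BSA; cpds pinned, 1 hr RT; + 10 uM phosphopeptide; fluorescence 1-min reads x 11 min; delta = f1 - f0.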
Test [3] can be described thus: Primary qHTS for inhibitors of La Crosse Virus (LACV) - induced cell death in SH-SY5Y cells (AID 1508616).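 Note: top concentration of the series differs between compounds; higher means more rescue of cells from virus-induced death.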 The method, boiled down: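 Luminescent ATP readout (ATPLite 1step, 5 min room temperature) measured rescue from LACV-induced death after 6 days of infection at 0.01 MOI; normalized to infected DMSO wells and uninfected DMSO wells.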
A general note: In qHTS, concentration-response curves come from the screen itself.

In test [4] the target is Calcium and integrin-binding protein 1 (Homo sapiens) (UniProt Q99828). Nature of the test: Primary qHTS for Identification of Calcium Integrin Binding Protein 1 (CIB1) Competitor (AID 1508620). Note: potency is the fitted concentration of half-maximal effect. The method in brief:
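Fluorescence polarization competition: GST-tagged CIB1 (1 uM final) preincubated with compound 15 min at room temperature, then FITC-labelled alphaIIb peptide (100 nM final) added. After 15 min at room temperature, polarization read at Ex 480/Em 540.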

Test [5] in a line: Counterscreen qHTS for small molecule stabilizers of the endoplasmic reticulum resident proteome: GLuc-NoTag assay (AID 1508627).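 Note: SH-SY5Y cells given compound then 100 nM thapsigargin to empty ER calcium; series mostly up to about 76 µM.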 The method, boiled down:
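SH-SY5Y cells stably expressing constitutively secreted GLuc without SERCaMP tag, exposed to compound for 19 hr, then to 100 nM thapsigargin for 4 hr at 37C. Medium luciferase was read by coelenterazine luminescence without lysis.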

Test [6] has as its target Calcium and integrin-binding protein 1 (Homo sapiens) (UniProt Q99828). Nature of the test: Confirmatory qHTS for Identification of Calcium Integrin Binding Protein 1 (CIB1) Competitor (AID 1508617). Note: nearly all actives have a fitted effect of over 65% in size. Note: potency is the fitted concentration of half-maximal effect. The method, boiled down:
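Confirmatory qHTS measures displacement of a FITC-alphaIIb peptide (100 nM) from CIB1-GST (1 uM) by fluorescence polarization. Calcium-containing HEPES buffer, pH 7.4; two 15 min room-temperature incubations.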

Inconclusive results are not listed. Where a call stands in place of a potency, no number is given. Calls of active or inactive are those of the source. Calls come from the whole dose curve; as a rule, active = well fitted curve in the direction sought with a large enough effect; inconclusive = small, poorly fitted or top-dose-only effect, or another doubt; inactive = no such curve, though single readings can be large; an effect the other way counts as inactive or inconclusive.

Protein phosphatase 1D (Homo sapiens), sequence (O15297 whole entry, looked up): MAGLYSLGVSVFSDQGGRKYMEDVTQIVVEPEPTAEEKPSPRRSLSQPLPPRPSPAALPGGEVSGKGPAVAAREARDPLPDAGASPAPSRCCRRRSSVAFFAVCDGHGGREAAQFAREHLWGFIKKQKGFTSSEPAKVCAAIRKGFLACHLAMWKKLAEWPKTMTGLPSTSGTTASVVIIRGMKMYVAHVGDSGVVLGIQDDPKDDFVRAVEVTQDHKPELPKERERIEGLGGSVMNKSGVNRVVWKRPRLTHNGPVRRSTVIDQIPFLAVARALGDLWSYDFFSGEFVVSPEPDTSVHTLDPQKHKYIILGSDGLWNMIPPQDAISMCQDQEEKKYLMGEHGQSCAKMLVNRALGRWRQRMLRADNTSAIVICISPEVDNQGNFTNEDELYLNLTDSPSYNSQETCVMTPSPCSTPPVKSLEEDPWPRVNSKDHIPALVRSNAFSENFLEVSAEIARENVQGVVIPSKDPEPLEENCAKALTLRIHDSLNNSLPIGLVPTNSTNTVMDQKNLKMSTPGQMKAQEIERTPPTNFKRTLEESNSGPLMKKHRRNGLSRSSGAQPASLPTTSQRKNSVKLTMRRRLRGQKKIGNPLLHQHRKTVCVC
Calcium and integrin-binding protein 1 (Homo sapiens), sequence (Q99828 whole entry, looked up): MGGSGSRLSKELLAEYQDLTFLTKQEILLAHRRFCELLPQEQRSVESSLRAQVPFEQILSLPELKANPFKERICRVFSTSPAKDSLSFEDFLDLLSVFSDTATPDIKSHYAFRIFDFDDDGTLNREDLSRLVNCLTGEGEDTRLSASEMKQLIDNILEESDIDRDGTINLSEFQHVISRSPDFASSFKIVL

For the compound `CC(C)=CCC/C(C)=C/CC/C(C)=C/CCC(=O)OC/C=C(\C)CCC=C(C)C`, the Potency result in test [1] and in test [4] was “inactive” each time. Moreover, the compound was called inactive in test [2] and in test [3].
As for `CCOc1ncc(F)c(=O)[nH]1`, the Potency entry in test [1], in test [4] and in test [5] was “inactive” throughout. The outcome in test [2] and in test [3] was inactive.
In the case of `C[C@@H]1C[C@H]2[C@@H]3CCC4=CC(=O)C=C[C@]4(C)[C@@]3(F)[C@@H](O)C[C@]2(C)[C@@]1(O)C(=O)COC(=O)c1ccncc1`, the Potency result in test [1] and in test [4] was “inactive” in each case. The call in test [2] and in test [3] was inactive.
`CCCCC(=O)OCC(=O)[C@H]1[C@H](C)C[C@H]2[C@@H]3C[C@H](F)C4=CC(=O)C=C[C@]4(C)[C@@]3(F)[C@@H](O)C[C@@]21C`: the Potency result in test [1] and in test [4] was “inactive” in each case. Moreover, the call in test [2] and in test [3] was inactive.
For the compound `O=C(O)Cn1cnnn1`, the Potency entry in test [1], in test [4] and in test [5] was “inactive” throughout. Also, the result in test [2] and in test [3] was inactive.
As for `O=C(O)c1cn(C2CC2)c2cc(Cl)c(F)cc2c1=O`, the Potency result in test [1] and in test [4] was “inactive” throughout. Further, the call in test [2] and in test [3] was inactive.
Take `O=C(OCC(O)CO)c1ccccc1Nc1ccnc2c(C(F)(F)F)cccc12` (centres undefined): the Potency entry in test [1] and in test [4] was “inactive” each time. In addition, the outcome in test [2] and in test [3] was inactive.
As for `O=[N+]([O-])c1ccc(O)c2ncccc12`, the Potency result in test [1] and in test [6] was “inactive” in each case. Moreover, the compound was classed as inactive in test [2].
`CCOC(=O)c1ccc(OCCN2C[C@H](O)[C@@H](O)[C@H](O)[C@H]2CO)cc1`: the Potency entry in test [1] and in test [4] was “inactive” in each case. Further, the outcome in test [2] and in test [3] was inactive.
Regarding `Cc1oc(=O)oc1COC(=O)[C@@H]1N2C(=O)[C@@H](NC(=O)[C@H](N)c3ccccc3)[C@H]2SC1(C)C`, the Potency entry in test [1] and in test [4] was “inactive” throughout. For the same compound, the compound was called inactive in test [2] and in test [3].
On to `Cc1onc(-c2ccccc2)c1C(=O)Cl`, for which the Potency result in test [1], in test [4] and in test [5] was “inactive” each time. Also, the compound was classed as inactive in test [2] and in test [3].
In the case of `CC(CC1c2ccccc2CCc2ccccc21)CN(C)C` (centres undefined), the Potency entry in test [1], in test [4] and in test [5] was “inactive” throughout. In addition, the result in test [2] and in test [3] was inactive.
For the compound `CCO[C@H](Cc1ccc(OCCc2ccc(OS(C)(=O)=O)cc2)cc1)C(=O)O`, the Potency result in test [1] and in test [4] was “inactive” each time. Further, the outcome in test [2] and in test [3] was inactive.
For the compound `CC(C)NC(=O)c1ccc(C=O)cc1`, the Potency entry in test [1] and in test [4] was “inactive” throughout. Moreover, the result in test [2] and in test [3] was inactive.
For the compound `COc1ccc(-n2nc(CCC(=O)N(C)O)cc2-c2ccc(Cl)cc2)cc1`, the Potency entry in test [1] and in test [4] was “inactive” in each case. The call in test [2] was inactive.
For `O=C(CCC1CCN(Cc2ccccc2)CC1)c1ccc2c(c1)NCCCC2`, the Potency result in test [1] and in test [4] was “inactive” in each case. Besides, the compound was classed as inactive in test [2] and in test [3].
In the case of `Fc1ccc(C(c2ccc(F)cc2)N2CCNCC2)cc1`, the Potency entry in test [1], in test [4] and in test [5] was “inactive” throughout. For the same compound, the compound was classed as inactive in test [2] and in test [3].
Regarding `CN1CCCN(C(c2ccccc2)c2ccc(Cl)cc2)CC1` (centres undefined), the Potency entry in test [1] and in test [4] was “inactive” in each case. The call in test [2] was inactive.
For the compound `CC(C)C[C@H](NC(=O)CNC(=O)[C@H](Cc1ccc(O)cc1)NC(=O)[C@H](CO)NC(=O)[C@H](Cc1c[nH]c2ccccc12)NC(=O)[C@H](Cc1cnc[nH]1)NC(=O)[C@@H]1CCC(=O)N1)C(=O)N[C@@H](CCCN=C(N)N)C(=O)N1CCC[C@H]1C(=O)NCC(N)=O` (stereo in doubt), the Potency entry in test [1] and in test [4] was “inactive” throughout. The compound was classed as inactive in test [3].
As to `CC(C)(C)c1ccc(C(=O)CCCCl)cc1`, the Potency result in test [1] and in test [4] was “inactive” each time. Moreover, the outcome in test [3] was inactive.
As to `CC(=O)O[C@H]1CC[C@@]2(C)C(=CC[C@@H]3[C@@H]2CC[C@]2(C)C(C(C)=O)=CC[C@@H]32)C1`, the Potency result in test [1] and in test [4] was “inactive” in each case. The compound was called inactive in test [2].
Take `CCN(CC)CC(=O)Nc1c(C)cccc1C(=O)OC`: the Potency entry in test [1] and in test [4] was “inactive” throughout. In test [3], the compound was called inactive.
Take `CO/N=C(/C(=O)N[C@@H]1C(=O)N2C(C(=O)OCOC(=O)C(C)(C)C)=C(C)CS[C@H]12)c1csc(N)n1`: the Potency result in test [1] and in test [4] was “inactive” each time. In addition, the result in test [3] was inactive.
Regarding `CCCCCCCCCCCC[N+](C)(C)Cc1ccccc1`, in test [1], the Potency result was “inactive”. Further, in test [3], the result was inactive.
`CO[C@]1(NC(=O)CSC(F)F)C(=O)N2C(C(=O)O)=C(CSc3nnnn3CCO)CO[C@H]21`: the Potency result in test [1] and in test [4] was “inactive” in each case. For the same compound, in test [2], the result was inactive.
Consider `Cc1c(N)cccc1C(F)(F)F`, for which the Potency entry in test [1] and in test [4] was “inactive” in each case. In test [3], the result was inactive.
As for `CO[C@@H]1[C@@H](OC)[C@H](C)[C@@](O)(CC(=O)O)O[C@H]1[C@H](C)[C@H]1O[C@@]2(CC[C@@](C)([C@H]3CC[C@@](C)([C@@H]4O[C@@H]([C@H]5O[C@](C)(O)[C@H](C)C[C@@H]5C)C[C@@H]4OC4C[C@H](OC)[C@@H](OC)[C@H](C)O4)O3)O2)C[C@H](O)[C@H]1C` (some centres undefined), the Potency entry in test [1] and in test [4] was “inactive” each time. In addition, in test [2], the result was inactive.
For the compound `CCc1cc(S(=O)(=O)O)c2cc(C(C)C)cccc1-2`, the Potency entry in test [1] and in test [4] was “inactive” each time. Besides, the compound was called inactive in test [3].
`CCn1ccc(NS(=O)(=O)c2ccc(N)cc2)nc1=O`: the Potency entry in test [1] and in test [4] was “inactive” in each case. Besides, the compound was called inactive in test [3].
As for `CCCCCOc1ccc(C2SC(=O)NC2=O)cc1OCC` (centres undefined), the Potency in test [1] is 2.51 µM (active). In addition, the result in test [3] was inactive. Further, in test [4], the Potency result was “inactive”.
`O=c1[nH]sc2cc(Cl)ccc12`: in test [1], the Potency result was “inactive”. For the same compound, in test [2], the compound was called inactive. Moreover, the Potency in test [4] was 3.55 µM (active).
As for `O=C(c1ccccc1)c1ccccc1`, the Potency result in test [1] and in test [4] was “inactive” throughout. In addition, in test [3], the compound was called inactive.
Take `CCCC(=O)c1cc(O)c(O)cc1O`: the Potency was 35.5 µM (active) in test [1], 35.5 µM (active) in test [6] and 112 µM (active) in test [4]. The call in test [3] was inactive.
